Hits are enriched below; roughly 21% of the tested compounds scored in any of these assays.
CHX counter: affects cycloheximide protein synthesis inhibition readout, counter-screen | cell reporter, cycloheximide protein synthesis inhibition counterscreen | max response, % | 300,000 compounds, 12% hits; in the data active = max response mostly above about 13%, no sharp cut-off; inactive = mostly below about 14%; note: read at 38.3 µM for the half of the compounds with a filed dose; 0% is about no effect
AMA1 RON2 block: AMA1-RON2 (P. falciparum) interaction inhibition | AlphaScreen AMA1-biotinylated RON2 peptide binding | Potency, µM (top dose mostly 58.2 µM), for the others: top-dose activity change, negative = inhibition, usual class: inhibitors | 360,000 compounds, 0.2% hits;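 note: potency is the fitted concentration of half-maximal effect; 0% = vehicle wells and -100% = peptide control; nearly all actives have a fitted effect of over 45% in size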
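AMA1 (3D7) with his tag at 25 nM final met compounds first, then biotinylated RON2 peptide at 25 nM; detection used donor plus acceptor beads, 10 µg/mL apiece, read by AlphaScreen after 30 min at room temperature.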
Shiga toxin inh: inhibitors of Shiga toxin in Vero cells; Vero cells, Shiga toxin protein synthesis inhibition reporter; inhibition, % at 38.7 µM; 290,000 compounds, 9.2% hits; AID 2315; in the data active = inhibition mostly above about 28%, no sharp cut-off; inactive = mostly below about 43%; note: 0% is about no effect
Pf growth 96h: inhibits malaria parasite growth, 96 h. P. falciparum luciferase reporter growth, 96 h. Potency, µM (series often up to 28.7 µM), inactives show top-dose activity change, negative = inhibition, hits mostly inhibitors. 320,000 compounds, 6.9% hits; note: potency is the fitted concentration of half-maximal effect; % is set by controls: 0 for no effect and ±100 for the full control effect
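Plates of compound plus infected erythrocytes (2% hematocrit, 0.05% parasitemia final) incubate 96 hours, 37 C, 5% CO2. Detection reagent added; reduced luminescence from the parasites' luciferase reporter flags inhibition.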
HCV inhibitor: HCV inhibition. Huh7.5.1 HCVcc-Cre infection, luciferase reporter, 44 h. Potency, µM (highest dose often 41.8 µM), inactives show at the top dose activity change, negative = inhibition, most hits filed as inhibitors. 340,000 compounds, 3.4% hits; note: potency is the fitted concentration of half-maximal effect; % is set by controls: 0 for no effect and ±100 for the full control effect
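Cells (1,000/well) were plated 4 h before compound, then infected with HCVcc-Cre virus (~0.5 moi). After 44 h further culture, infection was read as luciferase luminescence following a 15 min substrate incubation at room temperature.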
Pf growth 48h: P. falciparum growth inhibition at 48 hours (one generation) | 310,000 compounds, 5.9% hits | Potency, µM (highest dose often 28.7 µM), for inactives: at the top dose activity change, negative = inhibition, most hits filed as inhibitors | P. falciparum luciferase growth in erythrocytes, 48 h; note: potency is the fitted concentration of half-maximal effect; % is set by controls: 0 for no effect and ±100 for the full control effect
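Luminescence readout; reporter = integrated firefly luciferase in P. falciparum. RBC culture at 2% hematocrit, 0.1% parasitemia final, 37 C/5% CO2; decreased signal taken as growth inhibition.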
An asterisk follows results filed as active; u = inconclusive; x = no result given; [ ] = dose if it differs, or a comment. Unless noted, calls come from the whole dose curve; as a rule, active = well fitted curve in the direction sought with a large enough effect; inconclusive = small, poorly fitted or top-dose-only effect, or another doubt; inactive = no such curve, though single readings can be large; an effect the other way counts as inactive or inconclusive.

SMILES | CHX counter | AMA1 RON2 block | Shiga toxin inh | Pf growth 96h | HCV inhibitor | Pf growth 48h
CCOc1ccc(NC2=CC(=O)CC(c3ccco3)C2)cc1 (configuration not stated) | 11 | -4% | 33 | 19% | 2% | u
CN(Cc1ccccc1)C(=O)COC(=O)c1cc(NS(=O)(=O)c2cccs2)ccc1O | -2 | -5% | 6 | u | 10µM* | 25%
Cc1ccc2c(cnn2C(=O)CCC(=O)NC2CCCCC2)c1 | -3 | 3% | -2 | u | 15% | -13%
NS(=O)(=O)c1ccc(NC(=O)CCC(=O)c2ccc(Cl)s2)cc1 | -3 | 9% | -16 | 27% | 8% | -15%
COc1ccc(C(=O)C2CCN(C(=O)c3ccc(F)cc3)CC2)cc1 | -1 | 3% | -3 | u | 25µM* | -8%
CCOC(=O)CNC(=O)CSc1nc(N)cc(N)n1 | -1 | 5% | -13 | 10µM* | 12% | -4%
CC(=O)N1CCN(Cc2nc3ccc(Cl)cc3n2CCO)CC1 | -2 | 13% | -4 | 0% | 7% | 26%
Cc1ccc(F)c(NC(=S)Nc2cccc3ccccc23)c1 | 36* | x | 58* | 50% | x | u
O=C(CC[C@H]1O[C@@H](n2ccc(=O)[nH]c2=O)[C@H](O)[C@@H]1O)NCCCc1ccccc1 | x | 19% | x | x | x | x
COc1cccc(C(=O)Nc2ccc(NC(=O)C3C4C=CC(C4)C3C(=O)O)cc2)c1 (configuration not stated) | 41* | -7% | 142* | 56% | u | -8%
Cc1cc(=O)n2[nH]c(-c3ccccc3Cl)cc2n1 | -3 | -1% | 49 | 7.4µM* | u | -6%
COc1cccc(NC(=O)N2CCN(C(=O)C(Cc3ccc(OC)c(OC)c3)NC(C)=O)CC2)c1 (configuration not stated) | -2 | -8% | 3 | 40% | 12% | -3%
COC(=O)c1sccc1NC(=S)N(C)C1CCCCC1 | 7 | -6% | 17 | u | 3% | 9.3µM*
CCN(CC)S(=O)(=O)c1cc(NC(=O)Cc2ccsc2)ccc1C | -4 | 17% | 24 | u | 13µM* | u
CN(C(=O)COc1ccc(Cl)cc1Br)C1CCCCC1 | 45* | -1% | 72* | -16% | -9% | -11%
CCOC(=O)c1ccc(NC(=O)Nn2cnnc2)cc1 | 9 | -10% | -1 | 32% | 27% | 39%
O=C(O)Cn1c(SCCOc2ccccc2)nc2ccccc21 | 8 | -2% | 4 | 8.3µM* | 3% | 13%
Cc1cc(C)n2nc(SCC(=O)N3CCCC(C)C3)nc2n1 (configuration not stated) | x | 18% | x | x | -4% | x
O=C(NNC(=O)c1cccnc1)Nc1ccc(Cl)c(Cl)c1 | -2 | 106% | -4 | 2% | -4% | 4%
Cc1onc(-c2ccccc2)c1C(=O)OCC(=O)Nc1cc(S(=O)(=O)N2CCOCC2)ccc1Cl | -1 | 9% | -21 | u | u | -26%
C=CCn1cnc2c(oc3ccccc32)c1=O | 25* | -1% | 36 | -10% | 18% | 56%
CC1CCc2c(C(=O)NCC3CCCO3)csc2C1 (configuration not stated) | 86* | 4% | 98* | -1% | 0% | 40%
C[C@@H](c1ccccc1)N1C[C@@H](COCc2ccccc2)Oc2cc(N3CCC[C@H]3C(N)=O)ccc2S1(=O)=O | x | 3% | x | x | x | x
Cc1ccc([C@@H]2C[C@H]3[C@@H](CN2S(=O)(=O)c2ccc(C)cc2)C(=O)C[C@@H](c2ccc(Cl)cc2)N3S(=O)(=O)c2ccccc2C)cc1 | x | -4% | x | x | x | x
CCCCn1nnnc1C1(C)CCC(=O)N1Cc1ccc(C)cc1 (configuration not stated) | x | 6% | x | x | x | x
SMILES | CHX counter | AMA1 RON2 block | Shiga toxin inh | Pf growth 96h | HCV inhibitor | Pf growth 48h
COC(=O)[C@@H]1C[C@H]2CC[C@H](O)C[C@H]2N1Cc1ccc(C)s1 | 7 | 9% | 4 | 43% | -29% | 61%
CCC1CCCCN1C(=O)CCS(=O)(=O)c1ccccc1 (configuration not stated) | 34* | 2% | 76* | 1% | 7% | 83%
O=C(NC1CCCCCC1)C1CCC(=O)N(Cc2ccccc2F)C1 (configuration not stated) | 27* | 3% | 26 | u | 28% | u
C=CCOC(=O)Nc1c(C(=O)OC)[nH]c2ccccc12 | -3 | -4% | 26 | 27% | 10µM* | u
Cc1ccc2c(CN3CCCc4ccccc43)cc(=O)oc2c1C | 27* | -14% | 36 | -17% | u | u
O=C(Nc1ccc(Cl)cc1C(F)(F)F)c1ccccc1 | 16* | -6% | 15 | u | 4% | 23%
N#Cc1ccc(NC(=O)COC(=O)C2CCC2)cc1 | x | 8% | x | x | x | x
COc1ccc(-c2nnc3sc(-c4cccs4)nn23)cc1OC | 1 | 8% | -3 | 12µM* | -8% | -9%
Nc1ccc(C(=O)N/N=C/c2sc(N3CCOCC3)nc2-c2ccccc2)cc1 | 15 | -2% | 21 | u | u | u
Cn1cc(/C=C/C(=O)N2CCCC(C(=O)c3cccc(C(F)(F)F)c3)C2)cn1 (configuration not stated) | -2 | 2% | 2 | 4.1µM* | -8% | 5%
CC(=O)Oc1cc(C(=O)OCC(=O)NC23CC4CC(CC(C4)C2)C3)cc(OC(C)=O)c1OC(C)=O | x | 20µM* | x | x | -22% | x
CC(C)COC(=O)NCCOC(=O)Nc1cccc(Cl)c1 | 1 | -15% | 2 | -5% | u | -20%
O=C(Nc1cccc(-c2nc3ccccc3s2)c1)C1=COCCO1 | 44* | 5% | 50* | 168% | -20% | 84%
O=C(NCc1ccccc1)c1cnc(Cl)c(Cl)c1 | 23* | -5% | 20 | 29% | 15% | 26%
COCCn1c(SCC(=O)NC(C)c2ccc(F)cc2)nc2ccccc21 (configuration not stated) | -2 | 6% | -4 | 16% | u | -4%
COC(=O)C1=C(C)NC(=O)NC1c1ccc(-c2ccc(Cl)cc2)o1 (configuration not stated) | 1 | -1% | -6 | u | 8.9µM* | -15%
COc1cccc(OC)c1C(=O)Nc1cccc(-c2nc3ccccc3[nH]2)c1 | 0 | 2% | 26 | 33% | u | 14%
N/C(=N\OC(=O)COc1ccccc1)c1ccc(Cl)cc1 | -1 | 36% | 14 | 13µM* | 6% | 66%
CCOc1ccccc1N(CC(=O)NCC1CCCO1)C(=O)CCC(=O)Nc1nccs1 (configuration not stated) | -7 | 18% | 13 | 58% | 16% | 8%
CC(=O)c1ccc(NC(=O)c2ccc(N3C(=O)c4cccnc4C3=O)cc2)cc1 | 22* | 26% | 32 | -12% | 9% | 16%
